Compounds without any hit were thinned out: in the full panel of roughly 83,000, 20% have a hit.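 Assay: single dose, 48 h. Readout: percent growth (0 = no net growth; negative = cell death). Active: <10.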 Activity calls are given as the source filed them.
Tests used:
Assay in all cases: NCI-60 one-dose screen, 48 h (100 = growth as untreated, 0 = no growth, -100 = all killed)
Conditions in all cases: 10 µM unless noted
SR leukemia = system: SR leukemia
RPMI-8226 leukemia = system: RPMI-8226 leukemia
OVCAR-8 ovarian = system: OVCAR-8 ovarian
OVCAR-5 ovarian = system: OVCAR-5 ovarian
OVCAR-4 ovarian = system: OVCAR-4 ovarian
SK-OV-3 ovarian = system: SK-OV-3 ovarian
IGROV1 ovarian = system: IGROV1 ovarian
OVCAR-3 ovarian = system: OVCAR-3 ovarian
HS 578T breast = system: HS 578T breast
NCI/ADR-RES ovarian = system: NCI/ADR-RES ovarian
T-47D breast = system: T-47D breast
BT-549 breast = system: BT-549 breast
MDA-MB-435 melanoma = system: MDA-MB-435 melanoma
SW-620 colon = system: SW-620 colon
MCF7 breast = system: MCF7 breast
HCT-116 colon = system: HCT-116 colon
HCC-2998 colon = system: HCC-2998 colon
KM12 colon = system: KM12 colon

Measured: growth

COc1ccc(NC(=O)c2sc3nc(C)c(C(=O)CCc4cccc(OC)c4)cc3c2N)cc1
inactive: SR leukemia 20.4% | RPMI-8226 leukemia 45.7% | OVCAR-8 ovarian 90.9% | OVCAR-5 ovarian 68.9% | OVCAR-4 ovarian 76.5% | SK-OV-3 ovarian 70.5% | IGROV1 ovarian 75.8% | OVCAR-3 ovarian 26.1% | HS 578T breast 82% | NCI/ADR-RES ovarian 61.3% | T-47D breast 67.6% | BT-549 breast 79.6% | SW-620 colon 64.7% | MCF7 breast 16.5% | HCT-116 colon 45.6% | HCC-2998 colon 56% | KM12 colon 56.1%
active: MDA-MB-435 melanoma -10.4%

COc1ccc2c(Nc3ccc(NS(C)(=O)=O)cc3)c3ccccc3nc2c1
active: SR leukemia -11.6% | RPMI-8226 leukemia 1.1% | OVCAR-8 ovarian 8% | OVCAR-5 ovarian 4.43% | IGROV1 ovarian 3.52% | OVCAR-3 ovarian -22.3% | HS 578T breast -17.1% | T-47D breast 2.85% | MDA-MB-435 melanoma -11.1% | SW-620 colon -31% | HCT-116 colon 2.19% | HCC-2998 colon -60.9% | KM12 colon -13.2%
inactive: OVCAR-4 ovarian 11.8% | SK-OV-3 ovarian 20.5% | NCI/ADR-RES ovarian 32.7% | BT-549 breast 49.9% | MCF7 breast 11.1%

CCCCCCCCCCCCCCCC(=O)OC[C@@]1(O)C[C@@]23CC[C@@H]4C(C)(C)[C@H](O)CC[C@@]4(C)[C@@H]2CC[C@H]1C3
active: HCT-116 colon -67%
inactive: SR leukemia 98.2% | RPMI-8226 leukemia 102% | OVCAR-8 ovarian 108% | OVCAR-5 ovarian 106% | OVCAR-4 ovarian 113% | SK-OV-3 ovarian 97.1% | IGROV1 ovarian 117% | OVCAR-3 ovarian 107% | HS 578T breast 100% | NCI/ADR-RES ovarian 106% | T-47D breast 98.1% | BT-549 breast 91.5% | MDA-MB-435 melanoma 108% | SW-620 colon 110% | MCF7 breast 97% | HCC-2998 colon 107% | KM12 colon 108%

O=C(c1ccccc1)N1N=C(c2ccc(-n3ccc(C(F)(F)F)n3)cc2)CC1c1ccc[nH]1 (centres undefined)
inactive: SR leukemia 66.7% | RPMI-8226 leukemia 74.7% | OVCAR-8 ovarian 93.7% | OVCAR-5 ovarian 83.4% | OVCAR-4 ovarian 110% | SK-OV-3 ovarian 128% | IGROV1 ovarian 95.8% | OVCAR-3 ovarian 103% | HS 578T breast 95.4% | NCI/ADR-RES ovarian 90.2% | T-47D breast 73.5% | BT-549 breast 116% | MDA-MB-435 melanoma 96% | SW-620 colon 98.9% | MCF7 breast 91.5% | HCT-116 colon 93.7% | HCC-2998 colon 115% | KM12 colon 79.7%

COc1ccccc1/C=N/NC1=NC2C(N1)N(C)C(=O)N2C (centres undefined)
inactive: SR leukemia 110% | RPMI-8226 leukemia 119% | OVCAR-8 ovarian 103% | OVCAR-5 ovarian 102% | OVCAR-4 ovarian 106% | SK-OV-3 ovarian 95.4% | IGROV1 ovarian 96.4% | OVCAR-3 ovarian 107% | HS 578T breast 95.1% | NCI/ADR-RES ovarian 105% | T-47D breast 101% | BT-549 breast 101% | MDA-MB-435 melanoma 103% | SW-620 colon 99.3% | MCF7 breast 99.7% | HCT-116 colon 107% | HCC-2998 colon 101% | KM12 colon 105%

C=C(C)[C@@H]1CC[C@]2(C(=O)N3CCN(C)CC3)CC[C@]3(C)[C@H](CC[C@@H]4[C@@]5(C)CCC(=O)C(C)(C)[C@@H]5CC[C@]43C)[C@@H]12
inactive: RPMI-8226 leukemia 78.1% | OVCAR-8 ovarian 87.1% | OVCAR-5 ovarian 92.5% | OVCAR-4 ovarian 83.5% | SK-OV-3 ovarian 104% | IGROV1 ovarian 89.2% | OVCAR-3 ovarian 74% | HS 578T breast 95.3% | NCI/ADR-RES ovarian 74.6% | T-47D breast 65.3% | BT-549 breast 96.8% | MDA-MB-435 melanoma 92% | SW-620 colon 73.5% | MCF7 breast 59.2% | HCT-116 colon 31.2% | HCC-2998 colon 82.1% | KM12 colon 80.6%
active: SR leukemia -12.1%

COC(=O)Nc1nc2ccc(C(=O)c3cccc(I)c3)cc2[nH]1
active: SR leukemia -3.68% | RPMI-8226 leukemia 7.16% | OVCAR-8 ovarian 6.51% | OVCAR-3 ovarian -5.1% | NCI/ADR-RES ovarian -0.725% | BT-549 breast 6.76% | MDA-MB-435 melanoma -35.8% | HCT-116 colon 9.66% | KM12 colon 7.58%
inactive: OVCAR-5 ovarian 28.6% | OVCAR-4 ovarian 28.3% | SK-OV-3 ovarian 30.3% | IGROV1 ovarian 14.9% | HS 578T breast 13.6% | T-47D breast 63.8% | SW-620 colon 21.3% | MCF7 breast 17.6% | HCC-2998 colon 18.3%

CCCCCCCCOc1ccc(/C=N/Nc2cc(C)nc3ccc(Cl)cc23)cc1
inactive: OVCAR-5 ovarian 27.1% | SK-OV-3 ovarian 90.3% | HS 578T breast 46.9% | T-47D breast 56% | BT-549 breast 111%
active: SR leukemia -23.3% | RPMI-8226 leukemia -3.13% | OVCAR-8 ovarian -34.3% | OVCAR-4 ovarian -69.7% | IGROV1 ovarian -84.6% | OVCAR-3 ovarian -93.1% | NCI/ADR-RES ovarian -22% | MDA-MB-435 melanoma -19.8% | SW-620 colon -70.4% | MCF7 breast -69.7% | HCT-116 colon -69.9% | HCC-2998 colon -58.6% | KM12 colon -72.9%
